SMILES strings stand for the structures. Where a name gives a salt, the structure may show the parent alone.

For the first assay, the system named is Clostridium sporogenes DSM 1664. Put plainly: growth (OD595) fold change vs plate DMSO controls (fold change (ratio)); higher = more growth. Particulars: 20 µM; incubation time: 27 h, anaerobic, 37 °C. The method, boiled down:
(§1)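 Each value is the mean of 2 biological replicates, and fold changes above 1.5 were set to NA. The underlying readings were taken at 595 nm from shaken anaerobic mGAM cultures in 96-well plates after 27 h at 37 °C. They were blank-subtracted, corrected for compound background using 20 µM compound solutions in water, and converted to OD with a calibration factor of 5. Growth is the fold change relative to the median of the plate DMSO controls.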
In the case of `C=C[C@H]1CN2CC[C@H]1C[C@H]2[C@H](OC(=O)OCC)c1ccnc2ccc(OC)cc12` [Quinine ethyl carbonate], the growth is 1.08.

In the case of `S=C(NC1CCCCC1)N1CCC(c2cnc[nH]2)CC1` [Thioperamide maleate], the growth amounted to 0.957.

`N#Cc1sc2c(=O)c3ccccc3c(=O)c=2sc1C#N`: the growth turned out to be 1.14.

For the compound `CC(=O)OC1CN2CCC1CC2` (centres undefined) [Aceclidine hydrochloride], the growth turned out to be 1.15.

Consider `C1=Cc2cccc3cccc1c23` [Acenaphthylene], for which the growth worked out at 0.849.

With `CS(=O)(=O)c1ccc(C(=O)C2C(=O)CCCC2=O)c([N+](=O)[O-])c1`, the growth was determined as 1.1.

As for `CCN(CC)CCOC(=O)C(O)(c1ccccc1)c1ccccc1` [Benactyzine hydrochloride], the growth amounted to 1.07.

As to `c1ccc2c(c1)Nc1ccccc1S2` [Phenothiazine], the growth came to 1.09.

Take `CCC1(C)CC(=O)NC(=O)C1` [Bemegride]: the growth was 1.08.

On to `CNC(=O)/C=C(\C)OP(=O)(OC)OC`, for which the growth came to 1.06.

Take `CC[N+]1(C)CCCC(OC(=O)C(O)(c2ccccc2)c2ccccc2)C1` (centres undefined) [Pipenzolate bromide]: the growth is 0.938.

In the case of `CC(C)(C)c1ccc(CSc2cnn(C(C)(C)C)c(=O)c2Cl)cc1`, the growth turned out to be 0.838.

Regarding `CSc1nc(NC(C)C)nc(NC(C)C)n1`, the growth is 0.932.

Take `O=C(Nc1ccc(F)cc1F)c1cccnc1Oc1cccc(C(F)(F)F)c1`: the growth worked out at 0.931.

With `O=C(CCCN1CCC2(CC1)C(=O)NCN2c1ccccc1)c1ccc(F)cc1` [Spiperone], the growth came out at 0.864.

Consider `CCOCN(C(=O)CCl)c1c(C)cccc1CC`, for which the growth is 0.867.

`ClC1C(Cl)C(Cl)C(Cl)C(Cl)C1Cl` (centres undefined): the growth turned out to be 1.06.

As for `CCSC(C)CC1CC(=O)C(/C(CC)=N/OC/C=C/Cl)=C(O)C1` (mixture of isomers), the growth was determined as 0.928.

With `O=P1(N(CCCl)CCCl)NCCCO1` (centres undefined) [Cyclophosphamide], the growth was found to be 0.997.

Take `CN1[C@@H]2C[C@@H](OC(=O)[C@H](CO)c3ccccc3)C[C@H]1[C@@H]1O[C@@H]12` [Scopolamine hydrochloride]: the growth was determined as 1.07.

On to `COP(=S)(OC)SCN1C(=O)c2ccccc2C1=O`, for which the growth turned out to be 1.02.

Take `CC(C)N(C)S(=O)(=O)NC(=O)c1cc(-n2c(=O)cc(C(F)(F)F)n(C)c2=O)c(F)cc1Cl`: the growth is 0.954.

Take `CN/C(=N/CC1CCOC1)N[N+](=O)[O-]` (centres undefined): the growth was determined as 1.07.

Consider `CC(=O)O[C@H]1C[C@H](O[C@H]2[C@@H](O)C[C@H](O[C@H]3[C@@H](O)C[C@H](O[C@H]4CC[C@@]5(C)[C@H](CC[C@@H]6[C@@H]5C[C@@H](O)[C@]5(C)[C@@H](C7=CC(=O)OC7)CC[C@]65O)C4)O[C@@H]3C)O[C@@H]2C)O[C@H](C)[C@H]1O[C@@H]1O[C@H](CO)[C@@H](O)[C@H](O)[C@H]1O` [Lanatoside C], for which the growth was found to be 1.01.

For `NC(=O)C[S+]([O-])C(c1ccccc1)c1ccccc1` (centres undefined) [Modafinil], the growth is 0.82.

As to `CCn1cc(C(=O)O)c(=O)c2cc3c(cc21)OCO3` [Oxolinic acid], the growth was 0.

Take `c1ccc2c(c1)cc1ccc3cccc4ccc2c1c34` [Benzo[a]pyrene]: the growth was found to be 0.972.

On to `CCNC(=O)NC(=O)/C(C#N)=N/OC`, for which the growth is 1.09.

With `CNC(=O)Oc1ccc2c(c1)[C@]1(C)CCN(C)[C@@H]1N2C` [Eserine hemisulfate salt], the growth was 1.02.

Consider `Oc1ccc2c3c1O[C@H]1[C@@H](O)CC[C@@]4(O)[C@@H](C2)N(CC2CCC2)CC[C@]314` [Nalbuphine hydrochloride], for which the growth turned out to be 0.891.

Turning to `CON(C)C(=O)Nc1ccc(Cl)c(Cl)c1`, the growth came to 1.07.

Turning to `C=CC(N)=O` [Acrylamide], the growth worked out at 0.971.

Take `Nc1ccncc1` [Dalfampridine]: the growth amounted to 0.947.

Regarding `CC(=O)O[C@H]1C[C@@H]2CC[C@@H]3[C@H](CC[C@@]4(C)[C@H]3C[C@H]([N+]3(C)CCCCC3)[C@@H]4OC(C)=O)[C@@]2(C)C[C@@H]1[N+]1(C)CCCCC1` [Pancuronium bromide], the growth is 0.918.

In the case of `CC(C)(C)C(O)(CCc1ccc(Cl)cc1)Cn1cncn1` (centres undefined), the growth came to 0.978.

`CCNC1(c2cccs2)CCCCC1=O` (centres undefined) [Tiletamine hydrochloride]: the growth was 1.04.

With `COc1ccc(OC)c(C(O)C(C)N)c1` (centres undefined) [Methoxamine hydrochloride], the growth was 0.777.

The test system of a further assay is Escherichia coli IAI1. The description is as above. Particulars: 20 µM; incubation time: 27 h, anaerobic, 37 °C. An outline of the steps: as §1
In the case of `C=C[C@H]1CN2CC[C@H]1C[C@H]2[C@H](OC(=O)OCC)c1ccnc2ccc(OC)cc12` [Quinine ethyl carbonate], the growth was found to be 1.01.

As for `S=C(NC1CCCCC1)N1CCC(c2cnc[nH]2)CC1` [Thioperamide maleate], the growth was 1.03.

As to `N#Cc1sc2c(=O)c3ccccc3c(=O)c=2sc1C#N`, the growth was 1.02.

Regarding `CC(=O)OC1CN2CCC1CC2` (centres undefined) [Aceclidine hydrochloride], the growth is 1.09.

Regarding `C1=Cc2cccc3cccc1c23` [Acenaphthylene], the growth was 1.03.

Regarding `CS(=O)(=O)c1ccc(C(=O)C2C(=O)CCCC2=O)c([N+](=O)[O-])c1`, the growth turned out to be 1.02.

Turning to `CCN(CC)CCOC(=O)C(O)(c1ccccc1)c1ccccc1` [Benactyzine hydrochloride], the growth was determined as 1.01.

For the compound `c1ccc2c(c1)Nc1ccccc1S2` [Phenothiazine], the growth came out at 0.906.

Regarding `CCC1(C)CC(=O)NC(=O)C1` [Bemegride], the growth came to 1.06.

As to `CNC(=O)/C=C(\C)OP(=O)(OC)OC`, the growth was 1.01.

Turning to `CC[N+]1(C)CCCC(OC(=O)C(O)(c2ccccc2)c2ccccc2)C1` (centres undefined) [Pipenzolate bromide], the growth stood at 0.997.

Turning to `CC(C)(C)c1ccc(CSc2cnn(C(C)(C)C)c(=O)c2Cl)cc1`, the growth is 0.995.

For `CSc1nc(NC(C)C)nc(NC(C)C)n1`, the growth was determined as 1.01.

Turning to `O=C(Nc1ccc(F)cc1F)c1cccnc1Oc1cccc(C(F)(F)F)c1`, the growth was determined as 1.02.

Regarding `O=C(CCCN1CCC2(CC1)C(=O)NCN2c1ccccc1)c1ccc(F)cc1` [Spiperone], the growth is 0.96.

`CCOCN(C(=O)CCl)c1c(C)cccc1CC`: the growth is 1.01.

On to `ClC1C(Cl)C(Cl)C(Cl)C(Cl)C1Cl` (centres undefined), for which the growth was determined as 1.

`CCSC(C)CC1CC(=O)C(/C(CC)=N/OC/C=C/Cl)=C(O)C1` (mixture of isomers): the growth was 1.04.

Regarding `O=P1(N(CCCl)CCCl)NCCCO1` (centres undefined) [Cyclophosphamide], the growth came to 1.02.

Regarding `CN1[C@@H]2C[C@@H](OC(=O)[C@H](CO)c3ccccc3)C[C@H]1[C@@H]1O[C@@H]12` [Scopolamine hydrochloride], the growth is 1.01.

In the case of `COP(=S)(OC)SCN1C(=O)c2ccccc2C1=O`, the growth is 1.08.

With `CC(C)N(C)S(=O)(=O)NC(=O)c1cc(-n2c(=O)cc(C(F)(F)F)n(C)c2=O)c(F)cc1Cl`, the growth worked out at 0.981.

As for `CN/C(=N/CC1CCOC1)N[N+](=O)[O-]` (centres undefined), the growth was found to be 1.

Take `CC(=O)O[C@H]1C[C@H](O[C@H]2[C@@H](O)C[C@H](O[C@H]3[C@@H](O)C[C@H](O[C@H]4CC[C@@]5(C)[C@H](CC[C@@H]6[C@@H]5C[C@@H](O)[C@]5(C)[C@@H](C7=CC(=O)OC7)CC[C@]65O)C4)O[C@@H]3C)O[C@@H]2C)O[C@H](C)[C@H]1O[C@@H]1O[C@H](CO)[C@@H](O)[C@H](O)[C@H]1O` [Lanatoside C]: the growth was determined as 0.957.

Take `NC(=O)C[S+]([O-])C(c1ccccc1)c1ccccc1` (centres undefined) [Modafinil]: the growth worked out at 0.705.

With `CCn1cc(C(=O)O)c(=O)c2cc3c(cc21)OCO3` [Oxolinic acid], the growth was found to be 0.0401.

As for `c1ccc2c(c1)cc1ccc3cccc4ccc2c1c34` [Benzo[a]pyrene], the growth is 1.03.

As to `CCNC(=O)NC(=O)/C(C#N)=N/OC`, the growth amounted to 1.08.

`CNC(=O)Oc1ccc2c(c1)[C@]1(C)CCN(C)[C@@H]1N2C` [Eserine hemisulfate salt]: the growth came out at 1.06.

Consider `Oc1ccc2c3c1O[C@H]1[C@@H](O)CC[C@@]4(O)[C@@H](C2)N(CC2CCC2)CC[C@]314` [Nalbuphine hydrochloride], for which the growth stood at 0.895.

With `CON(C)C(=O)Nc1ccc(Cl)c(Cl)c1`, the growth worked out at 1.01.

As for `C=CC(N)=O` [Acrylamide], the growth worked out at 0.969.

As for `Nc1ccncc1` [Dalfampridine], the growth stood at 0.992.

Turning to `CC(=O)O[C@H]1C[C@@H]2CC[C@@H]3[C@H](CC[C@@]4(C)[C@H]3C[C@H]([N+]3(C)CCCCC3)[C@@H]4OC(C)=O)[C@@]2(C)C[C@@H]1[N+]1(C)CCCCC1` [Pancuronium bromide], the growth came out at 1.08.

Regarding `CC(C)(C)C(O)(CCc1ccc(Cl)cc1)Cn1cncn1` (centres undefined), the growth stood at 1.03.

For `CCNC1(c2cccs2)CCCCC1=O` (centres undefined) [Tiletamine hydrochloride], the growth is 1.

Turning to `COc1ccc(OC)c(C(O)C(C)N)c1` (centres undefined) [Methoxamine hydrochloride], the growth was found to be 0.736.

(Values after the supplement of paper PMC12494721.)
